Screening results as filed in PubChem BioAssay.
This is a sample that favours compounds with a hit; in the whole collection about 12% have one here.
HP1b chromo inh: HTS for Inhibitors of HP1-beta Chromodomain Interactions with Methylated Histone Tails; Chromobox protein homolog 1 (Homo sapiens), P83916; AlphaScreen HP1-beta / biotin-H3K9me3 peptide binding; 0.56% of 390,000 active; Potency, µM (titrated, usually from 114 µM), for inactives: at the top dose activity change, negative = inhibition, actives largely listed as inhibitors; also: nearly all actives have a fitted effect of over 70% in size
Target sequence (P83916 whole entry, looked up): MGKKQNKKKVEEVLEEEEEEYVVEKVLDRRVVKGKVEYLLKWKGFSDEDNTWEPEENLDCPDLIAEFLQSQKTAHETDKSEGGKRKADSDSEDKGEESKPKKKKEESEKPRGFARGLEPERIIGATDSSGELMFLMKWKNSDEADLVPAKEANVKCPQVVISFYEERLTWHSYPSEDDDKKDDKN
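AlphaScreen: HP1-beta (50 nM) preformed 30 min with biotin-H3(1-18)K9me3 peptide (50 nM) in PBS pH 7.4, 0.01% Tween-20. Compound added for 30 min at RT, then streptavidin donor/nickel chelate acceptor beads (10 ug/mL) for 30 min.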
TDP1 inh: qHTS Assay for Inhibitors of Tyrosyl-DNA Phosphodiesterase (TDP1). Tyrosyl-DNA phosphodiesterase 1 (Homo sapiens), Q9NUW8. recombinant TDP1, AlphaScreen DNA substrate cleavage. Potency, µM (top dose mostly 130 µM), without a hit: top-dose activity change, negative = inhibition, hits mostly inhibitors. 0.28% of 350,000 active. AID 485290, 2010; also: % is scaled to controls: 0 for no effect and ±100 for the full control effect; nearly all actives have a fitted effect of over 40% in size
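Signal: AlphaScreen proximity between streptavidin donor and anti-FITC acceptor beads on intact substrate. Reaction: Tdp1 1 nM, substrate 15 nM final, 5 min RT after 15 min compound preincubation.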
G9a inh: qHTS Assay for Inhibitors of Histone Lysine Methyltransferase G9a; G9a H3K9 monomethylation, AlphaScreen, 2 h; Potency, µM (series often up to 102 µM), inactives show at the top dose activity, negative = inhibition, most hits filed as inhibitors; Histone-lysine N-methyltransferase EHMT2 (Homo sapiens), Q96KQ7; 8.8% of 350,000 active; AID 504332, 2011; also: % is scaled to controls: 0 for no effect and ±100 for the full control effect; nearly all actives have a fitted effect of over 75% in size
Target sequence (Q96KQ7 913-1193 limits assumed): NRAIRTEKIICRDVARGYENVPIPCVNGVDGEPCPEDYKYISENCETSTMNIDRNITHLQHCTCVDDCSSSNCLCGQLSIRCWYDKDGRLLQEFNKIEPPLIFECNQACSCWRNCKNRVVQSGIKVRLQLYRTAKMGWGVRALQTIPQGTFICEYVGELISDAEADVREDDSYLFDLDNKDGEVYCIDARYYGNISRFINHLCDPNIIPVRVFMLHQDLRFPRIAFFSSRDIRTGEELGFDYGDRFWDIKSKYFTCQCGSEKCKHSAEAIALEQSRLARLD
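Quantitative HTS format: methyltransferase activity on a biotin-tagged H3K9 peptide is measured by AlphaScreen, using a rabbit anti-monomethyl-H3K9 antibody with streptavidin donor and anti-IgG acceptor beads. Final levels are 20 nM enzyme, 500 nM peptide, 20 uM SAM; 2 h RT.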
Sfp inh: qHTS Assay for Inhibitors of Bacillus subtilis Sfp phosphopantetheinyl transferase (PPTase) | 4'-phosphopantetheinyl transferase ffp (Bacillus subtilis), Q9F4F7 | Biochemical Sfp PPTase activity, qHTS | Potency, µM, for the others: largest response in the series, negative = inhibition, hits mostly inhibitors | 3.5% of 310,000 active | AID 1490, 2009;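 also: the enzyme is Sfp with the accession as filed and its product quenches rhodamine fluorescence; 0% = enzyme reaction without inhibitor and -100% = no enzyme wells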
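Fluorescence-quenching assay: 15 nM Sfp-PPTase preincubated 15 min at room temperature with compound, then 5 uM rhodamine-CoA and 12.5 uM BHQ-2-labelled YbbR peptide added. Fluorescence (ex 525/em 598 nm) read at start and after 30 min; difference gives rate.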
JMJD2A Tudor inh: qHTS Assay for Inhibitors of JMJD2A-Tudor Domain | Potency, µM (highest dose often 114 µM), without a hit: at the highest dose activity change, negative = inhibition, most hits filed as inhibitors | AID 504339, 2011 | AlphaScreen JMJD2A-Tudor / H3K4me3 peptide binding | 4.4% of 390,000 active | Lysine-specific demethylase 4A (Homo sapiens), O75164; also: % is scaled to controls: 0 for no effect and ±100 for the full control effect; nearly all actives have a fitted effect of over 50% in size
BAZ2B block: qHTS Assay for Inhibitors of BAZ2B; Bromodomain adjacent to zinc finger domain protein 2B (Homo sapiens), Q9UIF8; 4.4% of 360,000 active; Potency, µM (doses to about 114 µM), without a hit: at the highest dose activity change, negative = inhibition, hits mostly inhibitors; AlphaScreen BAZ2B-H3K14Ac peptide displacement; also: % is scaled to controls: 0 for no effect and ±100 for the full control effect; nearly all actives have a fitted effect of over 60% in size
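Inhibition is scored as reduced AlphaScreen emission. The BAZ2B/b-H3(5-23)K14Ac complex (50 nM each) in PBS pH 7.4, 0.01% Tween-20 meets compound (up to 110 uM) for 30 min at RT before bead addition.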
Starred values were filed as active, the others as inactive; ? = inconclusive; / = no result shown; [ ] = dose if it differs, or a comment. Calls follow the shape of the dose curve; as a rule, active = well fitted curve in the direction sought with a large enough effect; inconclusive = small, poorly fitted or top-dose-only effect, or another doubt; inactive = no such curve, though single readings can be large; an effect the other way counts as inactive or inconclusive. Potency is read from the fitted curve at half-maximal effect.

SMILES | HP1b chromo inh | TDP1 inh | G9a inh | Sfp inh | JMJD2A Tudor inh | BAZ2B block
CC(C)(C)c1ccc(/C=C/C(=O)c2ccc(NC3=NCCCS3)cc2)cc1 | -16% | 1% | 40µM* | ? | ? | ?
Cn1c(C(=O)NCCN2CCN(Cc3ccccc3)CC2)cc2c(=O)n(C)c3ccccc3c21 | 43% | / | 24%[59 µM] | -8% | -8% | 1%
CCCN1CNc2c(c(=O)[nH]c(=S)n2CCc2ccsc2)C1 | 31% | 1% | / | / | -7% | /
CCC(C)N(C(=O)COC(=O)CNC(=O)c1sc2ccccc2c1Cl)C1CCS(=O)(=O)C1 (stereo unspecified) | 15% | 0% | / | 7% | -7% | -4%
Cc1cccc(N2CCN(C(=O)c3cnn(-c4ccccc4Cl)c3C3CCN(C(=O)OC(C)(C)C)CC3)CC2C)c1 (stereo unspecified) | -22% | 3% | ? | / | -34% | -2%[57.1 µM]
COc1ccc(Br)cc1/C=N/NC(=O)C[n+]1ccccc1 | 34% | / | -13% | 5% | -9% | -15%
CCCN1CCC(NC(=S)Nc2ccc(OC)c(OC)c2)CC1 | 56% | 5% | 50µM* | -5% | -8% | -11%
O=C(O)CCCN1C(=O)C2C3CC(C2C1=O)C1C(c2ccccc2)c2sc(=O)[nH]c2SC31 (stereo unspecified) | 26% | -3% | ? | ? | -5% | /
CNc1ncnc2c1ncn2[C@H]1C[C@H](O)[C@@H](CO)O1 | / | 9% | 43%[59 µM] | 18% | / | /
C=CCn1c(-c2ccccc2[N+](=O)[O-])n[nH]c1=S | 38% | -9% | 16µM* | -13% | -7% | ?
Cc1ccc(S(=O)(=O)NC(C(=O)Oc2ccc3c(C(F)(F)F)cc(=O)oc3c2)c2ccccc2)cc1 (stereo unspecified) | 39% | 14% | 7.1µM* | -12% | -9% | 3%
CCOC(=O)c1c(C)n(-c2ccc(C)cc2)c2ccc(OCC(O)CN3CCN(C)CC3)cc12 (stereo unspecified) | 1% | 6% | 50µM* | 40µM* | ? | /
CNc1n[nH]c(=S)s1 | 25µM* | / | 3.5µM* | 35µM* | 5µM* | -24%
O=C(CCN1C(=O)/C(=C/c2ccc(F)cc2)SC1=S)NC1C=CS(=O)(=O)C1 (stereo unspecified) | 67% | 4% | 14% | 11% | 14% | -2%
Cc1ccc(-c2cn(-c3ccccc3)c(SCC(N)=O)n2)cc1C | -22% | -1% | ? | -18% | ? | 50µM*
CN(C)c1ccc(O)c2c1CC1CC3[C@@H](N(C)C)C(=O)C(C(N)=O)C(=O)[C@]3(O)C(=O)C1C2=O (stereo partly specified) | 16% | / | / | / | 8.9µM* | /
O=c1[nH]c2ccccc2c(O)c1SCCO | 7% | 6% | / | 79µM* | 22µM* | 50µM*
CCOC(=O)c1c(-c2ccccc2)csc1NC(=O)/C(C#N)=C/c1ccc(O)c(OC)c1 | ? | 7% | 40µM* | ? | -32% | ?
CC1(C)CC(=O)C(N=Nc2cc(C(F)(F)F)ccc2Cl)=C(O)C1 | 4% | 6% | ? | 4% | -35% | ?
COc1ccc(N2CCN(S(=O)(=O)c3ccc4c(c3)C(C(C)C)C(=O)N4)CC2)cc1 (stereo unspecified) | -9% | 6% | ? | / | ? | ?
CCOC(=O)C1=C(CS(=O)(=O)c2ccc(F)cc2)NC(=O)NC1c1ccc(OCC)c(OC)c1 (stereo unspecified) | 35% | -1% | -19%[59 µM] | / | -19% | -25%
